ABCB6 inh 2 – blocks the human ABCB6 transporter | fluorescence ratio to DMSO, % at 10 µM | 360,000 compounds, 0.19% hits | AID 602162 | Q9NP58 | K562-ABCB6 porphyrin accumulation, flow cytometry, 1 h; hits give low values;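 active = fluorescence ratio to DMSO below 75%, the collection mean minus 3 SD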;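 note: signal is porphyrin accumulated inside mitochondria; 100% equals median channel fluorescence of DMSO control wells; lower ratio means ABCB6 inhibition with less porphyrin fluorescence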
CRFR2-BP ag – agonists of human CRF-binding protein/CRF-R2 receptor complex | HEK293 CRF-R2/CRF-BP, calcium dye fluorescence (FLIPR); percent of saturating CRF peptide response | activation, % at 13.2 µM | 350,000 compounds, 0.46% hits;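 active = activation of at least 50%, plus an integration ratio under a set limit after plate pattern correction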;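 note: plate controls were neutral control wells without compound for no effect and CRF at EC100 for full effect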
MEKK3 PB1 HTS – MEKK3-MEK5 PB1 interaction, increase or decrease. Q99759. 290,000 compounds, 1.4% hits. bead-based flow cytometry, Alexa488-MEK5 binding to MEKK3; actives lie on both sides; 0 = blocked by unlabeled MEK5, 100 = vehicle. binding response (% of control), % at 10 µM;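 active = binding response more than 3 SD above or below the average of its plate-row segment, actives on both sides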;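 note: Alexa488 bead fluorescence after subtracting the streptavidin-only scavenger bead signal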
Target sequence (Q99759 whole entry, looked up): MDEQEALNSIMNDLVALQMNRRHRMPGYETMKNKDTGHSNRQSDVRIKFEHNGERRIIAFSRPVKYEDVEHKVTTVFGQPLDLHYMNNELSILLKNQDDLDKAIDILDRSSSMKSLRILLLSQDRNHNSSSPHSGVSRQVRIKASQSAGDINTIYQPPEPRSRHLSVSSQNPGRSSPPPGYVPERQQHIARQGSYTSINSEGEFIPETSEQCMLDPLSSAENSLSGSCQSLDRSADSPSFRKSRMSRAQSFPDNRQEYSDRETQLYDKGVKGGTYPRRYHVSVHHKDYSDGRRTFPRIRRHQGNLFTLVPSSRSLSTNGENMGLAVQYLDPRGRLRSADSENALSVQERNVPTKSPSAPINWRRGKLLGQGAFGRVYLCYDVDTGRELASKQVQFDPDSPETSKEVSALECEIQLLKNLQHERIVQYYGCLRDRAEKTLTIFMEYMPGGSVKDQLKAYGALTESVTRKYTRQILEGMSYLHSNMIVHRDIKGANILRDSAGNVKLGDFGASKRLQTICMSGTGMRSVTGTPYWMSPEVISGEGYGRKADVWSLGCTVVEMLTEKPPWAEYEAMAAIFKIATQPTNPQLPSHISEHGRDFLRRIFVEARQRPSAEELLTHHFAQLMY
MEKK2wt PB1 HTS – raises or lowers MEK5 binding to wildtype human MEKK2 PB1 domain; binding response (% of control), % at 10 µM; bead flow cytometry, Alexa488-MEK5 binding to MEKK2 WT; actives lie on both sides; 290,000 compounds, 1.1% hits; Q9Y2U5; in the data active = binding response below about 67% or above about 130%
MEKK2mut PB1 HTS – signal of MEK5 binding to mutant human MEKK2 PB1 domain | bead flow cytometry, Alexa488-MEK5 binding to MEKK2 mutant | percent response, % at 10 µM | 290,000 compounds, 0.35% hits; in the data active = percent response above about 24%, passing the limit was not always enough
CRFBP-R2 block – antagonists of CRF-binding protein/CRF-R2 receptor complex; HEK293 CRF-R2/CRF-BP, CRF-induced calcium fluorescence; inhibition, % at 11.8 µM; 350,000 compounds, 0.59% hits;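 active = inhibition of the ligand-induced calcium signal above about 50% at the single tested concentration, limit read from the data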
MEKK2wt confirm – raises or lowers MEK5 binding to wildtype human MEKK2, retest. AID 1892. shares compounds with MEKK3 PB1 HTS. 5,900 compounds, 2.4% hits. bead flow cytometry, Alexa488-MEK5 binding to MEKK2 WT; actives lie on both sides. binding response (% of control), % at 10 µM; in the data active = binding response below about 16% or above about 210%; inactive = in between
MEKK2mut confirm – signal of MEK5 binding to mutant human MEKK2, retest | shares compounds with MEKK3 PB1 HTS | bead flow cytometry, Alexa488-MEK5 binding to MEKK2 mutant | percent response, % at 10 µM | 5,900 compounds, 2% hits; in the data active = percent response mostly above about 71%, no sharp cut-off; inactive = mostly below about 38%;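 note: higher means compound restores mutant binding toward wildtype level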
MEKK3 confirm – confirmation of inhibitors of MEK5 binding to human MEKK3 | shares compounds with MEKK3 PB1 HTS | bead flow cytometry, Alexa488-MEK5 binding to MEKK3; hits give low values | binding response (% of control), % at 10 µM | 5,900 compounds, 1.8% hits | AID 1894;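 active = binding response below 72% of control, or above a set upper limit, though filed actives all read lower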;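 note: 100% = DMSO only wells and 0% = binding blocked by excess unlabeled MEK5; lower values mean stronger disruption of MEK5 binding to MEKK3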
* marks the source's active call; other numbers are inactive results; . = no result given; [ ] = remark or other dose. A selection: hits, their analogues and other compounds. The true share with any hit is near 2.9%.

SMILES | ABCB6 inh 2 | CRFR2-BP ag | MEKK3 PB1 HTS | MEKK2wt PB1 HTS | MEKK2mut PB1 HTS | CRFBP-R2 block | MEKK2wt confirm | MEKK2mut confirm | MEKK3 confirm
CCN(CC)CCC(c1ccc(N(C)C)cc1)c1c(O)cc(OC)cc1OC (stereo not given) | 93 | -2 | 118 | 138* | 4 | -12 | 92 | -8 | 98
O=C(NC1CCCC1)C(c1cccnc1)N(C(=O)c1csnn1)C1CCCC1 (stereo not given) | 97 | 0 | 75*[inhibitor] | 104 | 3 | -4 | 101 | 1 | 101
COc1ccc(OC)c(/C(O)=C/C(=O)C(=O)Nc2cc(C)ccc2OC)c1 | 96 | 0 | 92 | 93 | -1 | -14 | . | . | .
Cc1nnc(SCC(=O)NCc2ccccc2Cl)n(N)c1=O | 97 | 0 | 130* | 107 | 1 | -2 | 111 | 7 | 102
COc1ccc(C(CCNCc2ccc(OC(C)C)cc2)c2ccccc2OC)cc1 (stereo not given) | 96 | 1 | 111 | 199* | 40* | -8 | 198 | 70* | 111
O=C(COc1ccc(Br)cc1CO)N1CCCc2ccccc21 | 98 | -1 | 100 | 95 | -3 | 0 | . | . | .
COc1ccc(OCCN2C(=O)c3ccccc3C2=O)cc1 | 100 | 0 | 85 | 83 | -13 | -2 | . | . | .
Clc1nc(-c2cccnc2)nc2scc(-c3ccccc3)c12 | 100 | 1 | 95 | 94 | -2 | -14 | . | . | .
COc1ccc(-c2[nH]ncc2CN2CCN(c3ccccn3)CC2)c(OC)c1 | 93 | -3 | 97 | 86 | -9 | 8 | . | . | .
CC(=O)Nc1ccc(S(=O)(=O)N2CCN(c3nc(NC4CCCC4)c4ccccc4n3)CC2)cc1 | 102 | 0 | 101 | 163* | 18 | -30 | 156 | 29 | 105
Nc1nc2c([N+](=O)[O-])cccc2s1 | 100 | 1 | 99 | 96 | -4 | 0 | . | . | .
Cc1cccc(N2CCN(C(=S)Nc3ccc4nc(N5CCN(C)CC5)cc(C)c4c3)CC2)c1C | 88 | 1 | 30*[inhibitor] | 47*[inhibitor] | -39 | 9 | 94 | -20 | 75
CCOc1ccc(/C=c2\sc3nc(-c4ccco4)nn3c2=O)cc1OCC | 98 | 8 | 105 | 105 | 13 | -39 | . | . | .
CCOC(=O)C1=C(O)/C(=C/c2ccc(-c3ccccc3C(=O)O)o2)SC1=Nc1ccc(C)cc1 | 126 | 43 | . | . | . | -26 | . | . | .
O=[N+]([O-])c1ccc(CSc2nnc(SCc3ccccc3)s2)cc1 | 103 | 1 | 60*[inhibitor] | 91 | -2 | 15 | 100 | 0 | 108
Cc1noc(C)c1C(=O)Nc1ccc(C#N)cc1 | 102 | -1 | 98 | 104 | 5 | 8 | . | . | .
CCOc1cccc(CN2CCN(c3cccc(C(F)(F)F)c3)CC2)c1O | 99 | 7 | 97 | 105 | 5 | -7 | . | . | .
CN(CCS(=O)(=O)c1ccc(Cl)cc1)Cc1cccnc1 | 101 | 0 | 138* | 119 | 29 | -2 | 100 | -1 | 101
O=[N+]([O-])c1ccc(N/N=C/c2cccc(O)c2O)c(S(=O)(=O)N2CCOCC2)c1 | 105 | -1 | 104 | 96 | -1 | 9 | . | . | .
CC(=O)Nc1cccc(-n2nnc(SCC(=O)c3ccccc3)n2)c1 | 96 | -4 | 129* | 131 | 27 | -3 | 107 | -2 | 105
O=C(Nc1ccc(N2CCCC2)c(Cl)c1)c1ccc([N+](=O)[O-])cc1 | 107 | -1 | 107 | 93 | -2 | -14 | . | . | .
C[C@H](CO)N1C[C@H](C)[C@H](CN(C)C(=O)Nc2cccc(C(F)(F)F)c2)OCc2cnnn2CCCC1=O | 95 | 6 | . | . | . | -1 | . | . | .
COc1cc(S(=O)(=O)NCc2ccc3c(c2)OCO3)c(OC)cc1C | 101 | -5 | 101 | 101 | -1 | -10 | . | . | .
NC(=S)N/N=C/c1cccc(O)c1O | 105 | 2 | 103 | 103 | 2 | -50 | . | . | .
CC1(C)CC(C)(O)N(Cc2ccccc2)C(=S)N1 (stereo not given) | 99 | -3 | 133* | 112 | 1 | 5 | 101 | 2 | 101
SMILES | ABCB6 inh 2 | CRFR2-BP ag | MEKK3 PB1 HTS | MEKK2wt PB1 HTS | MEKK2mut PB1 HTS | CRFBP-R2 block | MEKK2wt confirm | MEKK2mut confirm | MEKK3 confirm
CC(=NNC(=O)c1ccncc1)c1ccccc1O | 102 | 0 | . | . | . | 0 | . | . | .
COCCNC(=O)c1cn(C)c2ccccc2c1=O | 100 | -1 | 70*[inhibitor] | 74 | -14 | 1 | 98 | -8 | 96
O=C(Cc1ccc([N+](=O)[O-])cc1)NCc1ccccc1Cl | 86 | 0 | 146* | 108 | 1 | 2 | 98 | -4 | 102
COc1ccc(NS(=O)(=O)c2cc(NC(=O)CCSc3ccccc3)ccc2OC)cc1 | 98 | 0 | 145* | 111 | -1 | -44 | 100 | 0 | 105
Cc1ccc(CN2CCC(c3cc(-c4ccc(Cl)cc4)n[nH]3)CC2)cc1 | 87 | 5 | 106 | 167* | 27* | -14 | 155 | 32 | 109
COc1ccccc1CCNC(=O)c1cccc(S(=O)(=O)N2CCc3ccccc3C2)c1 | 95 | 2 | . | . | . | -8 | . | . | .
CC(C)c1ccccc1-n1c(SCC(=O)N2CCc3ccccc3C2)nc2ccccc2c1=O | 91 | -1 | 155* | 103 | 0 | 46 | 92 | -8 | 98
Cc1cc(C(=O)COc2ccc(C#N)cc2)c(C)n1CC1CCCO1 (stereo not given) | 91 | 1 | . | . | . | 15 | . | . | .
Cc1cc2ccccc2n1CCNC(=O)c1ccc(S(=O)(=O)N2CCOCC2)cc1 | 107 | 12 | 57*[inhibitor] | . | -5 | -17 | 77 | -12 | 89
CCCCN1CNC(=S)N(Cc2ccccc2)C1 | 98 | 3 | 130* | 105 | 0 | -8 | 97 | -7 | 102

Screens: PubChem BioAssay, several laboratories
